ELG1 DNA repair = ELG1-dependent DNA repair inhibition | HEK293T ELG1-luciferase reporter, luminescence, 16 h; DNA damage induced by 5-fluorouridine | Potency, µM (series often up to 46.1 µM), without a hit: at the highest dose activity change, negative = inhibition, usual class: inhibitors | actives 2.3% (n = 330,000); note: potency is the fitted concentration of half-maximal effect; nearly all actives have a fitted effect of over 55% in size
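Overnight (16 hr) co-exposure of 2,000 cells/well to 5-fluorouridine and compound at 37 °C preceded detection. Luciferase was quantified via ONE-Glo luminescence; loss of signal denotes inhibition.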
VP16 counter = inhibits Gal4-VP16 luciferase reporter, ROR gamma counter-screen | Drosophila S2 Gal4-VP16 UAS-luciferase, luminescence, 20 h | Potency, µM (series often up to 53.6 µM), inactives show at the top dose activity, negative = inhibition, usual class: inhibitors | actives 3.5% (n = 310,000) | AID 2546;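 note: Gal4-VP16 expression switched on by copper sulfate through the metallothionein promoter; potency is the fitted concentration of half-maximal effect; nearly all actives have a fitted effect of over 50% in size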
RORg inh = inhibitors of mouse ROR gamma transcriptional activity; P51450; Drosophila S2 Gal4-RORgamma UAS-luciferase reporter, 20 h; Potency, µM (doses to about 53.6 µM), without a hit: at the top dose activity change, negative = inhibition, most hits filed as inhibitors; actives 5.4% (n = 310,000); note: potency is the fitted concentration of half-maximal effect; nearly all actives have a fitted effect of over 60% in size
Target sequence (P51450 whole entry, looked up, the tested form may be a part): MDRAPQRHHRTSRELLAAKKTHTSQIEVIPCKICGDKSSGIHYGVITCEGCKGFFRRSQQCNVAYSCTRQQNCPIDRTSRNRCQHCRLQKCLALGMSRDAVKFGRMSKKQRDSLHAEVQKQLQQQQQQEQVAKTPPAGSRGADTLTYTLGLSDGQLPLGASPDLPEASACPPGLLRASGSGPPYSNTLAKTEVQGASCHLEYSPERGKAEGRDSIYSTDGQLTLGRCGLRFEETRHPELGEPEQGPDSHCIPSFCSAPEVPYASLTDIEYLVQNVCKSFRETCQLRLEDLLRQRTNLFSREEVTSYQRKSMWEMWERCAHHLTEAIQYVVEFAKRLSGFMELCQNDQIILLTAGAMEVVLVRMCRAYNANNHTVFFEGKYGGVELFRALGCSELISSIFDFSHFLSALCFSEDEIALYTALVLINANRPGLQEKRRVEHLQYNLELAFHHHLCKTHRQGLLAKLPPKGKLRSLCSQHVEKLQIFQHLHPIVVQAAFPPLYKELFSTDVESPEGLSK
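Schneider cells (Drosophila), stable Gal4 DBD–ROR gamma + UAS-luc; 1 hr cmpd preincubation; Cu2+ induction 700 uM final; 20 hr ambient; luminescence.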
DT40 TDP1 CPT = DT40-hTDP1 cell growth loss with CPT | chicken DT40 Tdp1-/-;hTDP1 cells + 20 nM CPT, ATP luminescence, 48 h | Potency, µM (titrated, usually from 46.2 µM), for inactives: at the top dose activity change, negative = growth inhibition, most hits filed as inhibitors | actives 12% (n = 420,000) | AID 686979; note: potency is the fitted concentration of half-maximal effect; nearly all actives have a fitted effect of over 55% in size
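Cell growth measured by CellTiter-Glo luminescence after a minimum 48 h, 37 C compound exposure with 20 nM CPT in Tdp1-knockout DT40 cells stably expressing hTDP1, seeded 400/well; qHTS titration format.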
IL1B secr inh = blocks inflammasome-driven IL-1 beta release; THP-1 LPS/ATP IL-1B secretion, AlphaLISA, 16 h; stronger effect = lower value; activity change, % at 57.5 µM; actives 4.7% (n = 360,000); AID 743279; in the data active = activity change below about -50%; inconclusive = mostly about -30% to -49%
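THP-1 cells pretreated 1 hr with compounds (up to 57.5 uM final), then stimulated with LPS (250 ng/mL final) plus ATP (1.25 mM final); secreted IL-1B measured by AlphaLISA after 16 hr, decreased signal indicating inhibition.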
TDP1 cell noCPT = qHTS for Inhibitors of human tyrosyl-DNA phosphodiesterase 1 (TDP1): qHTS in cells in absence of CPT | Potency, µM (titrated, usually from 46.2 µM), for the others: at the highest dose activity change, negative = growth inhibition, most hits filed as inhibitors | actives 15% (n = 420,000) | DT40 Tdp1-/- hTDP1 cells, no CPT, ATP luminescence, 48 h; note: potency is the fitted concentration of half-maximal effect; nearly all actives have a fitted effect of over 55% in size
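Growth kinetics read by CellTiter-Glo luminescence after ≥48 hr at 37 °C. Cells: DT40 Tdp1-/- stably carrying human TDP1, 400 per well, compound exposure in the absence of CPT (DMSO vehicle).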
The depositor's hits bear a star; ? = inconclusive; . = no result given; [ ] = dose if it differs, or a comment. In the library only some 21% were active in any assay of this set; here they are far more common. Unless noted, calls come from the whole dose curve; as a rule, active = well fitted curve in the direction sought with a large enough effect; inconclusive = small, poorly fitted or top-dose-only effect, or another doubt; inactive = no such curve, though single readings can be large; an effect the other way counts as inactive or inconclusive. % is set by controls: 0 for no effect and ±100 for the full control effect.

SMILES	ELG1 DNA repair	VP16 counter	RORg inh	DT40 TDP1 CPT	IL1B secr inh	TDP1 cell noCPT
CC(C)(Oc1ccc(Cl)cc1)C(=O)OCn1nnc2ccccc2c1=O	5.7%	2.51µM*	?	-6.5%	15.6	-4.4%
Cc1cc(N/N=C/c2ccccc2O)nc(-c2ccccc2O)n1	?	?	?	-26.3%	0.5	?
O=C(NCc1nnc(SCC(=O)N2CCN(c3ccccc3)CC2)o1)c1ccc(F)cc1	?	-14.6%	?	?	50.6	20.6µM*
Cc1ccccc1NC(=O)CSc1nnc(C)c2ccccc12	-2.0%	5.5%	-2.8%	-3.8%	-68.7*	7.6%
CC(=O)c1cccc2c1OC(C)C(=O)N2Cc1ccc(Cl)cc1 (stereo not given)	.	.	.	-27.2%	20.3	-27.0%
CCCCNC(=S)Nc1ccc(C(F)(F)F)cc1	?	12.6µM*	4.47µM*	?	-93.7*	?
CCNC(=O)N1CCOCC1	0.2%	8.1%	17.5%	0.4%	-6.6	6.31µM*
COc1ccc2c(c1)O[C@@H](c1cccc(C(F)(F)F)c1)[C@H](OC(=O)Nc1ccc(C)c(Br)c1)C2=O	.	-5.6%	3.2%	.	.	.
O=C(c1cccc(-n2cccc2)c1)N1CCN(S(=O)(=O)c2ccccc2)CC1	-18.1%	.	.	21.0%	21.6	?
Cc1nn(-c2ccccc2)cc1C(=S)Nc1ccccc1	?	10.0%	11.2µM*	-5.1%	?	-29.9%
O=C(Nc1ccc(S(=O)(=O)Nc2ccccc2)cc1)C1COc2ccccc2O1 (stereo not given)	?	?	?	16.4µM*	-69.1*	20.6µM*
CCN(CC)CCNC(=O)c1cc2cc(Br)ccc2s1	20.0%	18.6%	-15.6%	-26.6%	?	?
COC(=O)C1=C(C)N(Cc2ccccc2)C2=C(C(C)=O)C[C@@](O)(C(=O)OC)C(=O)N2C1c1ccccc1 (stereo not given in full)	.	5.7%[10 µM]	4.9%[10 µM]	.	.	.
COc1ccc(NC(=O)CSc2cn(CCNC(=O)c3ccc(OC)cc3)c3ccccc23)cc1	.	.	.	?	.	25.9µM*
Cc1ccc(C(=O)NCC(c2ccco2)N2CCCCC2)s1 (stereo not given)	11.6%	.	.	?	12.5	?
Cc1cc(C)c(C)c(S(=O)(=O)N2CCN(c3ncnc4ccccc34)CC2)c1C	?	.	.	10.3µM*	9.0	8.2µM*
COc1ccc2nc(NC(=O)c3ccc4ncsc4c3)sc2c1	?	-15.0%	-5.3%	?	45.0	-23.3%
O=C(NCCc1ccc(Cl)cc1)c1ccc2c(c1)N(Cc1ccccc1)C(=O)CS2	.	.	.	16.4µM*	.	18.4µM*
CN(CC(=O)Nc1cccc(F)c1)C(=O)c1cn(-c2ccccc2)nc1-c1ccc(Cl)cc1	?	.	.	?	-59.9*	?
CC(C)c1ccc(Nc2cc(C(=O)NCCCN(C)Cc3ccccc3)c3ccccc3n2)cc1	.	.	.	9.2µM*	.	?
CCc1ccc(Nc2nnc(SC3CCOC3=O)s2)cc1 (stereo not given)	?	?	44.3%	-16.8%	7.1	-9.8%
COc1cc2cncc(Cc3ccc(Cl)cc3)c2cc1OC	?	.	.	14.6µM*	-11.0	18.4µM*
CC(=O)c1cccc(S(=O)(=O)N2CCN(c3nc4cc(C)cc(C)c4cc3C#N)CC2)c1	?	-5.4%	19.0%	14.6µM*	-24.5	?
CCc1c(C)sc(NC(=O)CSc2nc3c(c(C(F)(F)F)n2)CCc2ccccc2-3)c1C#N	3.7%	-2.2%	?	20.6µM*	19.8	?
COc1cccc(Cn2cccc(NC(=O)Nc3ccc(C#N)cc3)c2=O)c1	-14.9%	-16.6%	?	18.4µM*	-3.7	8.2µM*
SMILES	ELG1 DNA repair	VP16 counter	RORg inh	DT40 TDP1 CPT	IL1B secr inh	TDP1 cell noCPT
Cc1ccc2cc(/C=C/C(=O)c3ccco3)c(Cl)nc2c1	?	?	?	10.3µM*	.	20.6µM*
CCCc1ccc2oc(C(=O)N(Cc3ccncc3)CC3CCCO3)c(C)c2c1 (stereo not given)	?	0.0%	-37.1%	?	-84.6*	18.4µM*
CC(NC(=O)c1ccc(Cl)cc1)C(=O)NC1=NCCS1 (stereo not given)	1.3%	-1.1%	-8.4%	-0.5%	33.9	-12.0%
CC(/C=C/c1ccccc1)=N\NC(=O)CCc1ccccc1	9.7%	-9.0%	-43.9%	-14.4%	-0.5	-1.8%
S=c1[nH]ncn1/N=C/c1ccc(Br)cc1	?	3.98µM*	2.24µM*	?	-20.9	-28.5%
CN(Cc1cccc(F)c1)C(=O)CSc1nnc(C2CC2)n1C1CC1	11.0%	.	.	8.8%	-12.4	3.5%
O=C(Nc1ccccc1C(F)(F)F)c1ccc2oc(=O)c(S(=O)(=O)c3ccc(F)cc3)cc2c1	.	.	.	-23.7%	.	-22.8%
Cc1ccc(-c2noc(CCC(=O)NCCc3ccccc3Cl)n2)cc1	-2.3%	-23.6%	29.5%	?	11.1	?
CS(=O)(=O)N1CCC2(CCCN(C(c3ccccc3)c3ccccc3)C2)CC1	.	-3.0%	18.0%	?	.	?
CCCCNC(=O)C[C@@H]1C[C@@]2(C(=O)OC)CCCCC=C2N(CCc2ccc(OC)c(OC)c2)C1=O	.	.	.	?	-12.6	23.1µM*
CC(=O)CC(C)(C)NC(C)=S	0.9%	-0.2%	-5.3%	14.1%	-6.4	0.6%
C=CCCC(=O)Nc1nc(C)c(-c2csc(Nc3ccccc3OC)n2)s1	?	-9.8%	30.0%	6.51µM*	-22.5	7.31µM*
CN1CCN(c2ccc(-c3cccc4nccn34)cn2)CC1	.	.	.	?	-18.9	?
COc1ccc(C(=O)NC(=S)NNC(=O)c2c(-c3ccccc3)noc2C)cc1OC	?	14.1µM*	3.98µM*	-3.0%	47.1	?
COC(=O)CCn1nc(-c2ccc(Cl)cc2)c2ccccc2c1=O	2.5%	-2.6%	10.9%	-24.0%	9.6	?
Cc1ccc(S(=O)(=O)Nc2ccc(C(=O)N3CCN(c4ccccc4O)CC3)cc2)cc1[N+](=O)[O-]	-4.1%	.	.	-25.3%	-1.3	-26.6%
COc1ccccc1NC(=O)Cc1coc2cc(C)ccc12	24.3%	?	?	-12.2%	-5.7	?
Cn1cc(C(=O)c2ccc(Cl)cc2Cl)cc1C(=O)N/N=C(\N)COc1ccc(Cl)cc1	18.3µM*	3.55µM*	1.41µM*	?	1.1	?

Compound activity: PubChem, National Center for Advancing Translational Sciences (NCATS)
